# Results taken from PMC7862700, “An all-to-all approach to the identification of sequence-specific readers for epigenetic DNA modifications on cytosine”.
# What was measured:
# Assay in all cases: DAPPL (digital affinity profiling via proximity ligation, sequencing); 10 mM Tris-HCl pH 7.5, 50 mM NaCl, 1 mM DTT, 4% glycerol, room temperature, 30 min; GST-TFs on glutathione beads, 16-mer random dsDNA library, 0.1% formaldehyde crosslink after washing; high values mean tight binding
# Details in all cases: protein: recombinant; tags: N-terminal GST; dsDNA, one strand shown
# [1] = molecular target: T1, ELK1 (Homo sapiens, UniProt P19419 1-428)
# T1 sequence: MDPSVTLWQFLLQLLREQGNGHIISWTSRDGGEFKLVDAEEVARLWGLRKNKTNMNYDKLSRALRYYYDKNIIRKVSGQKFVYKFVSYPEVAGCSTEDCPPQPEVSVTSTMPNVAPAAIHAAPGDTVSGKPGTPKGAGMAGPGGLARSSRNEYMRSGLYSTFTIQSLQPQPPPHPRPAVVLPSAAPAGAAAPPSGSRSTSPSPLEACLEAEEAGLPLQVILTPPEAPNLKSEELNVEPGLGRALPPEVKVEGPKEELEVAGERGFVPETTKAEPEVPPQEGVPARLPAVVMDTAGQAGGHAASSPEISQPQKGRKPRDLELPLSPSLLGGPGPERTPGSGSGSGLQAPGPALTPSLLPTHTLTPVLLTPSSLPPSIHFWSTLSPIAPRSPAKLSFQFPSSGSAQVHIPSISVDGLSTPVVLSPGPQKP
# In short: (§1)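 GST fusions of human transcription factors were expressed in yeast and captured with glutathione beads. Once given DNA barcodes and pooled alongside a tag-only sample, they were incubated for 30 min at room temperature with 200 nmole of a random double-stranded 16-mer DNA library in Tris/NaCl/DTT/glycerol buffer, then washed, crosslinked (0.1% formaldehyde), proximity-ligated, PCR-amplified and sequenced on an Illumina NextSeq500. The binding signal of each hexamer is its read frequency for a factor divided by its frequency for the tag-only sample.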
# [2] = molecular target: T2, GABPA (Homo sapiens, UniProt Q06546 1-454)
# T2 sequence: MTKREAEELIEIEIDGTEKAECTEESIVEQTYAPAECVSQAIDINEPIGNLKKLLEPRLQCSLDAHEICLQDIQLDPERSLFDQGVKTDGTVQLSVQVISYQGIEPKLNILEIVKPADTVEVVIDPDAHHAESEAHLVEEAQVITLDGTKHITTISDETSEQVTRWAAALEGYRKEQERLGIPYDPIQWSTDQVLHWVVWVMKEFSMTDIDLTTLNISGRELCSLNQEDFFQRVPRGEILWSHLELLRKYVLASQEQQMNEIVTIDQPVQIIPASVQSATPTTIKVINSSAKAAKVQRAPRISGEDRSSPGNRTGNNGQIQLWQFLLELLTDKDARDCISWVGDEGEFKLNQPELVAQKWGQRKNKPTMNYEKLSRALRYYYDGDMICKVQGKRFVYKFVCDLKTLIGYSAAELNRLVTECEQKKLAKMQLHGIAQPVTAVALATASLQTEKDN
# In short: as §1
# [3] = molecular target: T3, ERG (Homo sapiens, UniProt P11308 1-479)
# T3 sequence: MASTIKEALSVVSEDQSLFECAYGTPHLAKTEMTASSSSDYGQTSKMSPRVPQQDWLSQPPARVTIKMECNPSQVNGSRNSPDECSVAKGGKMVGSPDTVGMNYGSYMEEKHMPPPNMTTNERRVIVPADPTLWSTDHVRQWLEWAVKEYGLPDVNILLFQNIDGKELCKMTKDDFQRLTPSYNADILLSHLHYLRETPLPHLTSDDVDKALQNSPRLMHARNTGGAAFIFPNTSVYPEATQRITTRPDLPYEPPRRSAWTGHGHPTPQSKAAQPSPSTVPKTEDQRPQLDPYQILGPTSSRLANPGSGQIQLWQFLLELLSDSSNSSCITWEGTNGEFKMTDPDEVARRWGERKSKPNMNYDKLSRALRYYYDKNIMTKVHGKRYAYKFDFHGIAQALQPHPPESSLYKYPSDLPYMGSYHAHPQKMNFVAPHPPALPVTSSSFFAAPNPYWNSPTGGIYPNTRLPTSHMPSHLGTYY
# In short: as §1
# [4] = molecular target: ELF1 (Homo sapiens, UniProt P32519 1-619)
# In short: as §1
# [5] = molecular target: T4, EHF (Homo sapiens, UniProt Q9NZC4 1-300)
# T4 sequence: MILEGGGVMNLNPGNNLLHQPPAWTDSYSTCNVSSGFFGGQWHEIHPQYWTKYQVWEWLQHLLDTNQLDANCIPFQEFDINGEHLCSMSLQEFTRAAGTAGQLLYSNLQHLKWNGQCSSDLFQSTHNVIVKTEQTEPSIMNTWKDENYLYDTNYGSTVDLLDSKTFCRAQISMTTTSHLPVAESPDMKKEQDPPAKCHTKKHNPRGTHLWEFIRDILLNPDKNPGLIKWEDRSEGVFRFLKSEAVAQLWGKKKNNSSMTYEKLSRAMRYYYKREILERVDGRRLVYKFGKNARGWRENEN
# In short: as §1
# [6] = molecular target: SPIB (Homo sapiens, UniProt Q01892 1-262)
# In short: as §1
# [7] = molecular target: T5, ELK3 (Homo sapiens, UniProt P41970 1-407)
# T5 sequence: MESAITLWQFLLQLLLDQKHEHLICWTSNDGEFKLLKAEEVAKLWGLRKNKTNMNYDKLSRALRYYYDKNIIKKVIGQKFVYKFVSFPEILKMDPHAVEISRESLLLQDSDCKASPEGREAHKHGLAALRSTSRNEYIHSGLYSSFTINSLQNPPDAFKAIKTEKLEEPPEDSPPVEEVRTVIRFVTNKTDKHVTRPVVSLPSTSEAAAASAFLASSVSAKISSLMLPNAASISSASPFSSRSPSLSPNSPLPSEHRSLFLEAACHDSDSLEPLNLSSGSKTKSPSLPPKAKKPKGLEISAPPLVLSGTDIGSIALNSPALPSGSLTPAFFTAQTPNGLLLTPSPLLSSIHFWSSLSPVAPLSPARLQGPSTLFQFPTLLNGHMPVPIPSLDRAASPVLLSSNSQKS
# In short: as §1
# [8] = molecular target: ETV5 (Homo sapiens, UniProt P41161 1-510)
# In short: as §1
# [9] = molecular target: T6, SPIC (Homo sapiens, UniProt Q8N5J4 1-248)
# T6 sequence: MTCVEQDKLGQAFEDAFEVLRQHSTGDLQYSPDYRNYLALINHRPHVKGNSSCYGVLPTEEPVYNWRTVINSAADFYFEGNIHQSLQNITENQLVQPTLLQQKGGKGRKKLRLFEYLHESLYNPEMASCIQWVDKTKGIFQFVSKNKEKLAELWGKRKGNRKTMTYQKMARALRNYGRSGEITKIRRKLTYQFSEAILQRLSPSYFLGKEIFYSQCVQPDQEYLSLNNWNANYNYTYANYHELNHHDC
# In short: as §1
# [10] = molecular target: ELF4 (Homo sapiens, UniProt Q99607 1-663)
# In short: as §1
# [11] = molecular target: T7, ELK4 (Homo sapiens, UniProt P28324-2 1-405)
# T7 sequence: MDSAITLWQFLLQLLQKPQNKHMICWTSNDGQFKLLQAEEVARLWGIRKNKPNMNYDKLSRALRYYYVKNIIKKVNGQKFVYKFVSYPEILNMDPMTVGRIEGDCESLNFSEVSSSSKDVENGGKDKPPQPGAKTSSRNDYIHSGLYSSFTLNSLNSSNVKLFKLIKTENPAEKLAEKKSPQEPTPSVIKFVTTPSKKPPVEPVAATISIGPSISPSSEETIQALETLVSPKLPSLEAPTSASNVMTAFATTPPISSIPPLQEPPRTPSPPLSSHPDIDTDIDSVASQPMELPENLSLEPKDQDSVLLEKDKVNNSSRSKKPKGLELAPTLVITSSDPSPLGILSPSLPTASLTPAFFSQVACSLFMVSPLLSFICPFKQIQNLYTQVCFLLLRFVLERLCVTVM
# In short: as §1
# [12] = molecular target: ETV1 (Homo sapiens, UniProt P50549 1-477)
# In short: as §1
# [13] = molecular target: T8, ERF (Homo sapiens, UniProt P50548 1-548)
# T8 sequence: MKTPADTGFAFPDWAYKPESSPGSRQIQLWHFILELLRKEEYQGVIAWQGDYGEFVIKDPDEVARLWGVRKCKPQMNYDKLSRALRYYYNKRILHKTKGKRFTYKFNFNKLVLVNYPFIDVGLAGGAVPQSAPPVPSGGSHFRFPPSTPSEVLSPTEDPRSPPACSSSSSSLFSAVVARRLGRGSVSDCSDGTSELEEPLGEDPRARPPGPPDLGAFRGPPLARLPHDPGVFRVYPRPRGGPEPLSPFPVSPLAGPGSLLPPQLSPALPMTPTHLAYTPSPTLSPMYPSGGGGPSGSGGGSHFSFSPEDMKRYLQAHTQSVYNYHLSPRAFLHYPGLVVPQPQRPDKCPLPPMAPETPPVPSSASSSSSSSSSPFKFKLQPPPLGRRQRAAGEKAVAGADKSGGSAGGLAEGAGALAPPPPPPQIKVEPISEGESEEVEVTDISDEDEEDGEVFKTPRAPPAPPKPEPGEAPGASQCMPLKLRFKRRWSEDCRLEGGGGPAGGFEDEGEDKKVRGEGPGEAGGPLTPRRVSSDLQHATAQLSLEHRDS
# In short: as §1
# [14] = molecular target: T9, ETV3L (Homo sapiens, UniProt Q6ZN32 1-361)
# T9 sequence: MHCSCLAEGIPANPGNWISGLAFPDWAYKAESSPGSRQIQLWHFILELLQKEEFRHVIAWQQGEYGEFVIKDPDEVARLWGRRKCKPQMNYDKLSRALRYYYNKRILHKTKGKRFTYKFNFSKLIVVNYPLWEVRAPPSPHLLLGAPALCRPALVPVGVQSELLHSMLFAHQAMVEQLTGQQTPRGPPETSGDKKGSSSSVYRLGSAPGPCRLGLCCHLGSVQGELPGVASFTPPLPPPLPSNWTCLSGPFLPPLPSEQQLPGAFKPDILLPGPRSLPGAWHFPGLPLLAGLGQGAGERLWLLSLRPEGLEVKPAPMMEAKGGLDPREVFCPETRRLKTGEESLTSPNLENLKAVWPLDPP
# In short: as §1
# [15] = molecular target: T10, ETS2 (Homo sapiens, UniProt P15036 1-469)
# T10 sequence: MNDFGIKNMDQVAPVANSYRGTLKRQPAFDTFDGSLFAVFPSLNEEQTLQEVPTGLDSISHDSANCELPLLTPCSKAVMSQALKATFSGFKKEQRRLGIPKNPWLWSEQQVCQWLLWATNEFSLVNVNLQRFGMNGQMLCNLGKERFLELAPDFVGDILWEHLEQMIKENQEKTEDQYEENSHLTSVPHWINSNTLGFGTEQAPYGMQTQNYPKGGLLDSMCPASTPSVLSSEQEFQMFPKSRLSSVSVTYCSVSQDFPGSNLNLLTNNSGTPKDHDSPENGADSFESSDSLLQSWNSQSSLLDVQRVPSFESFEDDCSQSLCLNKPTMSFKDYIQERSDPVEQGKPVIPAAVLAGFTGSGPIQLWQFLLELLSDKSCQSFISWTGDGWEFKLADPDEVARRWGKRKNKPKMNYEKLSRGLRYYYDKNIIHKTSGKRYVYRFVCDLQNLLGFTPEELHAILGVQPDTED
# In short: as §1
# [16] = molecular target: T11, SPDEF (Homo sapiens, UniProt O95238 1-335)
# T11 sequence: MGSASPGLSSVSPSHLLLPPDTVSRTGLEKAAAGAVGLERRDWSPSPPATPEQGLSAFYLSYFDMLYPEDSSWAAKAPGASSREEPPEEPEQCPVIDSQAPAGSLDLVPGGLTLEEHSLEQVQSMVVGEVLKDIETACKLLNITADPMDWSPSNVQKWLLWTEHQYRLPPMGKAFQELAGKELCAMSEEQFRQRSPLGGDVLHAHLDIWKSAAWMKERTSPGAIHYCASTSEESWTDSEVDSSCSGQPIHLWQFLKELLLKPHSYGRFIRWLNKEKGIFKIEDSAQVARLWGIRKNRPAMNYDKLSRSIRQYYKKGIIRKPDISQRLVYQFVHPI
# In short: as §1
# [17] = molecular target: T12, ETV7 (Homo sapiens, UniProt Q9Y603 1-341)
# T12 sequence: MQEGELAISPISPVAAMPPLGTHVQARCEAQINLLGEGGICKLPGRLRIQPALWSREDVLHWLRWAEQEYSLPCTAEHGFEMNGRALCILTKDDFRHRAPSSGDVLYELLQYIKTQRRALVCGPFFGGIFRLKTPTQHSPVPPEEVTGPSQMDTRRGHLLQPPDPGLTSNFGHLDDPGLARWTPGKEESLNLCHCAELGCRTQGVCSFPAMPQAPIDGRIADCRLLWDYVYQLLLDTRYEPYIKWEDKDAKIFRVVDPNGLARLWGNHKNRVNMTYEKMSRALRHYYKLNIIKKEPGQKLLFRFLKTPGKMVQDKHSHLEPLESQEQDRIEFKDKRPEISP
# In short: as §1
# [18] = molecular target: T13, ETV3 (Homo sapiens, UniProt P41162-2 1-143)
# T13 sequence: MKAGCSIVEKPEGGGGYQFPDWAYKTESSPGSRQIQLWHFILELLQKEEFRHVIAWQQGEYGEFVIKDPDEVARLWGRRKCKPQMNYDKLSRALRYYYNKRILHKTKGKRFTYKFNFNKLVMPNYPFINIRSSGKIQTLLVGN
# In short: as §1
# ETV1, sequence (P50549 whole entry): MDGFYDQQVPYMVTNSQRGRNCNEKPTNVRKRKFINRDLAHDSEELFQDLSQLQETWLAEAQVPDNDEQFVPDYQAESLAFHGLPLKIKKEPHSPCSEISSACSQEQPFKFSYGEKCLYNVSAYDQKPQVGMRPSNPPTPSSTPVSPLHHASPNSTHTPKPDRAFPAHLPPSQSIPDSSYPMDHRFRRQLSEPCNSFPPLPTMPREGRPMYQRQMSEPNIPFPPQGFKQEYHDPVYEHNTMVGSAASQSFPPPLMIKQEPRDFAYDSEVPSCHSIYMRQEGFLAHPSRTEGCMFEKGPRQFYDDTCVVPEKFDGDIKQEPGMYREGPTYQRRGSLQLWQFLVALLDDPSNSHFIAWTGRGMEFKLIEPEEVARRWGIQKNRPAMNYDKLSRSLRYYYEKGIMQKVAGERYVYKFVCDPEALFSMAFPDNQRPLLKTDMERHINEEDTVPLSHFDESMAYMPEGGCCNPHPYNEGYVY
# ETV5, sequence (P41161 whole entry): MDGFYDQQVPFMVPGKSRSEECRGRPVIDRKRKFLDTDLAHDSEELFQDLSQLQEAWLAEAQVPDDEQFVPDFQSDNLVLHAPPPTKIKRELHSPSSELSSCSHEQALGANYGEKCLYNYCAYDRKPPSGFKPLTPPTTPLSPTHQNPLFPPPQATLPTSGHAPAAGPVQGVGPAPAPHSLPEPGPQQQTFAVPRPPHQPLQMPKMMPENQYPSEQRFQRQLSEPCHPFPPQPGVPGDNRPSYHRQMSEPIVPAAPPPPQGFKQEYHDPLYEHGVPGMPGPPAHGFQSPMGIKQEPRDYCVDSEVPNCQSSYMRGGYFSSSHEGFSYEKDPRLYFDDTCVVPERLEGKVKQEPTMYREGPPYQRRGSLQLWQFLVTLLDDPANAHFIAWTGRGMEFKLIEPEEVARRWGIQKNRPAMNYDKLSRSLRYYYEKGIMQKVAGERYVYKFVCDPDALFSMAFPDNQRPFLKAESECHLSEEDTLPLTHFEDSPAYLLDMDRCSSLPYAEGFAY
# ELF1, sequence (P32519 whole entry): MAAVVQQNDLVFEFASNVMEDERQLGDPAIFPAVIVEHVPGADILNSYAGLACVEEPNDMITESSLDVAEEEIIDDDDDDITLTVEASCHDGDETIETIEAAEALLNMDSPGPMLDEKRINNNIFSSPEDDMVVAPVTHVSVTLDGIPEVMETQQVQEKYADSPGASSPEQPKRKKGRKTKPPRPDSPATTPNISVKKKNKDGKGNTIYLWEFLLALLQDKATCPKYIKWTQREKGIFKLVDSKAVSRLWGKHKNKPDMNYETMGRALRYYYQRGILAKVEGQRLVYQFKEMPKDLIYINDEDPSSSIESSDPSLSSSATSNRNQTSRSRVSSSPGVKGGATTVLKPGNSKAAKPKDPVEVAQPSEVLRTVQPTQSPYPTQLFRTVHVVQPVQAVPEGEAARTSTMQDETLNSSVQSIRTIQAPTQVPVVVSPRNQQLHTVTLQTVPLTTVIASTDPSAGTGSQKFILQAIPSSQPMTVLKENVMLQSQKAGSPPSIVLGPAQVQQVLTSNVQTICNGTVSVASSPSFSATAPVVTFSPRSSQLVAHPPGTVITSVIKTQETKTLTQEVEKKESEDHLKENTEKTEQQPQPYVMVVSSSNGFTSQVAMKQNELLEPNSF
# ELF4, sequence (Q99607 whole entry): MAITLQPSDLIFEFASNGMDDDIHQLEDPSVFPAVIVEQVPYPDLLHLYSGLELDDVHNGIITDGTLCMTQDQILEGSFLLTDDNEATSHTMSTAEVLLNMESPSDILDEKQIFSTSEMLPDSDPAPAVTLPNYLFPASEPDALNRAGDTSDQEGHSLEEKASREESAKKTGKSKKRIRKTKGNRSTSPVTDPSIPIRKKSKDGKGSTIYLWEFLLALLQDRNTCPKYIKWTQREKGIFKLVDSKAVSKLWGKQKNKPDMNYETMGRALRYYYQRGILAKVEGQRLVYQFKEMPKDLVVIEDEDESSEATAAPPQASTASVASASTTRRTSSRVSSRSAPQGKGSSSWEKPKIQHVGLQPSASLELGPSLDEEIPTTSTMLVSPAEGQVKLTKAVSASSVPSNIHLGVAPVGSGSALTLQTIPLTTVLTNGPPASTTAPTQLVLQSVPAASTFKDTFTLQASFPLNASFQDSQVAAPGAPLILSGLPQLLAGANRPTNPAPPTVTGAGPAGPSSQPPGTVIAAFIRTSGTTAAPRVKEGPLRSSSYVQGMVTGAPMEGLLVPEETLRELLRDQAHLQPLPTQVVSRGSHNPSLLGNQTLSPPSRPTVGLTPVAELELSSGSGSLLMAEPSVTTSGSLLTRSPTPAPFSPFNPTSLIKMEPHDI
# SPIB, sequence (Q01892 whole entry): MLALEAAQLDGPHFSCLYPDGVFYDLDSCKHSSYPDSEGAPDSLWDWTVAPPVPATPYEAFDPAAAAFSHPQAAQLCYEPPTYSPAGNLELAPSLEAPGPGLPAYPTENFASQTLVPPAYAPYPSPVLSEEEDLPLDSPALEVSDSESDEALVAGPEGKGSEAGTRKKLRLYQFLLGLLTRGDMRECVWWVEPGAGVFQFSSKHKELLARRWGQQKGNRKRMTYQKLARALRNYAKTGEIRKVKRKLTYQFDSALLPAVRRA
sequence,measurement,setting,value
TGCAGC,binding signal,[1],"1.07 fold enrichment (6-mer frequency, TF over GST control)"
same,binding signal,[2],"1.16 fold enrichment (6-mer frequency, TF over GST control)"
same,binding signal,[3],"1.06 fold enrichment (6-mer frequency, TF over GST control)"
same,binding signal,[4],"1.09 fold enrichment (6-mer frequency, TF over GST control)"
same,binding signal,[5],"1.09 fold enrichment (6-mer frequency, TF over GST control)"
same,binding signal,[6],"1.17 fold enrichment (6-mer frequency, TF over GST control)"
same,binding signal,[7],"1.07 fold enrichment (6-mer frequency, TF over GST control)"
same,binding signal,[8],"1.03 fold enrichment (6-mer frequency, TF over GST control)"
same,binding signal,[9],"1.22 fold enrichment (6-mer frequency, TF over GST control)"
same,binding signal,[10],"1.1 fold enrichment (6-mer frequency, TF over GST control)"
same,binding signal,[11],"1.15 fold enrichment (6-mer frequency, TF over GST control)"
same,binding signal,[12],"1.02 fold enrichment (6-mer frequency, TF over GST control)"
same,binding signal,[13],"1.13 fold enrichment (6-mer frequency, TF over GST control)"
same,binding signal,[14],"1.07 fold enrichment (6-mer frequency, TF over GST control)"
same,binding signal,[15],"1.1 fold enrichment (6-mer frequency, TF over GST control)"
same,binding signal,[16],"1.15 fold enrichment (6-mer frequency, TF over GST control)"
same,binding signal,[17],"1.04 fold enrichment (6-mer frequency, TF over GST control)"
same,binding signal,[18],"1.05 fold enrichment (6-mer frequency, TF over GST control)"
